Results from PubChem BioAssay (EPA / NIEHS).
Where “and” joins values, the source holds several entries; their conditions need not be identical. Identical values can stand only once. More than one record can exist for a structure, and the calls need not agree. Calls of active or inactive are those of the source. Rule for the calls: active = hit-call score of the fitted dose curve at least 0.9, where 1 is the maximum; inactive = score below 0.9.

biological target: Transcription factor Sp1 (Homo sapiens) (UniProt P08047); assay: ATG_Sp1_CIS: Attagene CIS-FACTORIAL HepG2 Assay for human Specificity Protein 1 (Sp1) (AID 2282961); conditions: HepG2 Sp1 cis-reporter transcription, actives raise or lower the signal
Description: ATG_CIS is a cell-based, multiplexed-readout assay that uses HepG2, a human liver cell line, with measurements taken at 24 hours after chemical dosing in a 24-well plate.ATG_Sp1_CIS is one of 52 assay component(s) measured or calculated from the ATG_CIS assay. It is designed to make measurements of mRNA induction, a form of inducible reporter, as detected with fluorescence intensity signals by Reverse transcription polymerase chain reaction (RT-PCR) and Capillary electrophoresis technology.Data from the assay component ATG_Sp1_CIS was analyzed into 1 assay endpoint. This assay endpoint, ATG_Sp1_CIS, was analyzed with bidirectional fitting relative to DMSO as the negative control and baseline of activity. Using a type of inducible reporter, measures of mRNA for gain or loss-of-signal activity can be used to understand the reporter gene at the transcription factor-level as they relate to the gene SP1. Furthermore, this assay endpoint can be referred to as a primary readout, because this assay has produced multiple assay endpoints where this one serves a reporter gene function. To generalize the intended target to other relatable targets, this assay endpoint is annotated to the dna binding intended target family, where the subfamily is zinc finger.
Human liver HepG2 cells are transiently transfected with multiple reporter transcription units (MRTUs) in 6-well plates using FuGene 6 reagent (Roche; 3 ml FuGene/1 mg DNA). The MRTU constructs are regulated by a cis-regulating element (promoter). […] A major difference between the CIS and TRANS system is that in CIS activities of endogenous TFs are measured, whereas the TRANS assay evaluates changes in activities of exogenous, chimeric NR-Gal4 proteins. […] At the end of 24 hour incubation, total RNA was isolated using TriZol reagent (Invitrogen). The isolated RNA is then reverse-transcribed using oligo(dT) primer and Mo-MLV reverse transcriptase (Invitrogen) with DNAse I (Ambion) treatment for 30 min. The one-tenth of the produced cDNA was amplified by PCR using Taq DNA polymerase (Invitrogen) and two reporter sequence-specific primers. The PCR products were fluorescently labeled by primer extension with 6-arboxyfluorescein (6-FAM) 5'-labeled reporter sequence-specific primer (2 min at 95 C, 20 s at 68 C and 10 min at 72 C) and these products were digested with 5U of HpaI (New England Biolabs) for 2h at 37 C. The fragments were purified using Qiaquick PCR columns (Qiagen), analyzed on an ABI 3130xL genetic analyzer (Applied Biosystems) with peak positions identified by using a set of X-rhodamine (ROX)-labeled MapMarker1000 molecular weight standards (BioVentures). The raw capillary electrophoresis data was processed using Attagraph software (Attagene).

Chain of Transcription factor Sp1 (Homo sapiens) (P08047 whole entry, looked up): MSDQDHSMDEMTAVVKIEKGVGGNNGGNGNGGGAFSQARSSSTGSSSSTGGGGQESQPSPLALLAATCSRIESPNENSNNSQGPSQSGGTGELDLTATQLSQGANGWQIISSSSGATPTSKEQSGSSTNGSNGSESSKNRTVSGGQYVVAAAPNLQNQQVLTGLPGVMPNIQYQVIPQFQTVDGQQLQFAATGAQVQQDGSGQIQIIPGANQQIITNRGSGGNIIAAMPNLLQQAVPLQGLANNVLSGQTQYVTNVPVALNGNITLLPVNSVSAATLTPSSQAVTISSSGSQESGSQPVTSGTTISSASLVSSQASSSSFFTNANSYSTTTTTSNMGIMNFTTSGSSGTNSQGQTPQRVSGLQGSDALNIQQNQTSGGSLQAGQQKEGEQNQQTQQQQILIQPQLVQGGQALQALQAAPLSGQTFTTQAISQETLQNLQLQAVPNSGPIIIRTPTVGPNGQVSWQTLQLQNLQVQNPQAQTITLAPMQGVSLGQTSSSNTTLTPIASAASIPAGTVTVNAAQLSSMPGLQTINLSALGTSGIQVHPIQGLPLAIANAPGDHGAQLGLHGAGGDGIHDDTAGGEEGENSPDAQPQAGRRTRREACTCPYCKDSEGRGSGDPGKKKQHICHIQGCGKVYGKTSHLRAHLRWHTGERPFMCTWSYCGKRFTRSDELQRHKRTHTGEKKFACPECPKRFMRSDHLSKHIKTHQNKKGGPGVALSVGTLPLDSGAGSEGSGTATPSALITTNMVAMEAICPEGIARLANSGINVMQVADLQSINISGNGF

Compound | outcome | AC50
CC(CCO)CC(C)(C)C (stereo not given) | inactive | 
CC1=CCC(=C(C)C)CC1 | inactive | 
O=C1CCCCCCCCCCCC(=O)OCCO1 | inactive | 
CCCCCCCCCCCCCC(=O)OCC | inactive | 
[Cl][Dy]([Cl])[Cl] | inactive | 
C1COCO1 | inactive | 
O=C(C=Cc1ccccc1)OCCCc1ccccc1 | inactive | 
c1ccc2scnc2c1 | inactive | 
CCCC1CCOC(C)S1 (stereo not given) | inactive | 
CC=CC(=O)C1=C(C)C=CCC1(C)C | inactive | 
CC(CO)(CO)[N+](=O)[O-] | inactive | 
NCCN1CCNCC1 | inactive | 
CCCCCCCCCCCCOC(C)=O | inactive | 
O=S1(=O)CC(Cl)(Cl)C(Cl)(Cl)C1 | inactive | 
O=C(c1ccc(OCCN2CCCCC2)cc1)c1c(-c2ccc(O)cc2)sc2cc(O)ccc12 | inactive | 11.1 µM (active) and 16.7 µM (active)
COc1ccc(N)c(C)c1 | inactive | 
O=C1CCC(=O)N1 | inactive | 
NC(=O)NC(N)=O | inactive | 
CC(C)(O)CCc1ccccc1 | inactive | 
CCCCCCOc1ccc(O)cc1 | inactive | 

Compound | outcome | AC50
O=C(O)C1=NN(c2ccc(S(=O)(=O)O)cc2)C(=O)C1 | inactive | 
CCCCCCCCCO | inactive | 
CCNC(=S)NCC | inactive | 
CC1=CCC(C(C)(C)O)CC1 (stereo not given) | inactive | 
CN1CCc2cccc3c2[C@H]1Cc1ccc(O)c(O)c1-3 | inactive | 
N#CCCCC(C#N)CCC#N (stereo not given) | inactive | 
CCCCOCC(C)OCC(C)O (stereo not given) | inactive | 
CC1=CCC(C(C)C)=CC1 | inactive | 
C=CCOC(=O)/C=C\C(=O)OCC=C | inactive | 
CCCCCCCOC(C)=O | inactive | 
O=Cc1ccccc1O | inactive | 
C[C@]12CC[C@@H]3c4ccc(O)cc4CC[C@H]3[C@@H]1CC[C@@H]2O | inactive | 
NC(=O)c1cnccn1 | inactive | 
CCCCOCCOCCOCCO | inactive | 
CC(C)C(=O)OCC=Cc1ccccc1 | inactive | 
CC(=O)CCC(=O)O | inactive | 
CCOc1ccc(NC(C)=O)cc1 | inactive | 
CC(CO)c1ccccc1 (stereo not given) | inactive | 
c1ccc(OCCOc2ccccc2)cc1 | inactive | 
